# According to the supplement of paper PMC11001985:
# Compound: C#CCNC(=O)CCSSCCC(=O)NCCc1ccc(C=O)c(C=O)c1
# Test: lysine labeling ratio R10:1 (500 µM / 50 µM probe), SILAC-ABPP in living cells; higher = lower intrinsic lysine reactivity toward the probe, active = 2 or less
# Conditions: HeLa; probe concentrations 500 vs 50 µM
# Outline: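 In PBS at room temperature, living HeLa cells grown with SILAC light or heavy labels were treated with 50 µM or 500 µM of an alkyne-tagged, disulfide-linked lysine probe, with label swaps in both directions. Analysis was by LC-MS/MS on a TIMS-TOF Pro after click to biotin-azide, neutravidin capture and DTT release. For each lysine, R is the median across forward and reverse replicates of the filtered median high-probe/low-probe MS1 peptide ratio, capped at 20.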
# UniProt P07942, sequence (P07942 whole entry): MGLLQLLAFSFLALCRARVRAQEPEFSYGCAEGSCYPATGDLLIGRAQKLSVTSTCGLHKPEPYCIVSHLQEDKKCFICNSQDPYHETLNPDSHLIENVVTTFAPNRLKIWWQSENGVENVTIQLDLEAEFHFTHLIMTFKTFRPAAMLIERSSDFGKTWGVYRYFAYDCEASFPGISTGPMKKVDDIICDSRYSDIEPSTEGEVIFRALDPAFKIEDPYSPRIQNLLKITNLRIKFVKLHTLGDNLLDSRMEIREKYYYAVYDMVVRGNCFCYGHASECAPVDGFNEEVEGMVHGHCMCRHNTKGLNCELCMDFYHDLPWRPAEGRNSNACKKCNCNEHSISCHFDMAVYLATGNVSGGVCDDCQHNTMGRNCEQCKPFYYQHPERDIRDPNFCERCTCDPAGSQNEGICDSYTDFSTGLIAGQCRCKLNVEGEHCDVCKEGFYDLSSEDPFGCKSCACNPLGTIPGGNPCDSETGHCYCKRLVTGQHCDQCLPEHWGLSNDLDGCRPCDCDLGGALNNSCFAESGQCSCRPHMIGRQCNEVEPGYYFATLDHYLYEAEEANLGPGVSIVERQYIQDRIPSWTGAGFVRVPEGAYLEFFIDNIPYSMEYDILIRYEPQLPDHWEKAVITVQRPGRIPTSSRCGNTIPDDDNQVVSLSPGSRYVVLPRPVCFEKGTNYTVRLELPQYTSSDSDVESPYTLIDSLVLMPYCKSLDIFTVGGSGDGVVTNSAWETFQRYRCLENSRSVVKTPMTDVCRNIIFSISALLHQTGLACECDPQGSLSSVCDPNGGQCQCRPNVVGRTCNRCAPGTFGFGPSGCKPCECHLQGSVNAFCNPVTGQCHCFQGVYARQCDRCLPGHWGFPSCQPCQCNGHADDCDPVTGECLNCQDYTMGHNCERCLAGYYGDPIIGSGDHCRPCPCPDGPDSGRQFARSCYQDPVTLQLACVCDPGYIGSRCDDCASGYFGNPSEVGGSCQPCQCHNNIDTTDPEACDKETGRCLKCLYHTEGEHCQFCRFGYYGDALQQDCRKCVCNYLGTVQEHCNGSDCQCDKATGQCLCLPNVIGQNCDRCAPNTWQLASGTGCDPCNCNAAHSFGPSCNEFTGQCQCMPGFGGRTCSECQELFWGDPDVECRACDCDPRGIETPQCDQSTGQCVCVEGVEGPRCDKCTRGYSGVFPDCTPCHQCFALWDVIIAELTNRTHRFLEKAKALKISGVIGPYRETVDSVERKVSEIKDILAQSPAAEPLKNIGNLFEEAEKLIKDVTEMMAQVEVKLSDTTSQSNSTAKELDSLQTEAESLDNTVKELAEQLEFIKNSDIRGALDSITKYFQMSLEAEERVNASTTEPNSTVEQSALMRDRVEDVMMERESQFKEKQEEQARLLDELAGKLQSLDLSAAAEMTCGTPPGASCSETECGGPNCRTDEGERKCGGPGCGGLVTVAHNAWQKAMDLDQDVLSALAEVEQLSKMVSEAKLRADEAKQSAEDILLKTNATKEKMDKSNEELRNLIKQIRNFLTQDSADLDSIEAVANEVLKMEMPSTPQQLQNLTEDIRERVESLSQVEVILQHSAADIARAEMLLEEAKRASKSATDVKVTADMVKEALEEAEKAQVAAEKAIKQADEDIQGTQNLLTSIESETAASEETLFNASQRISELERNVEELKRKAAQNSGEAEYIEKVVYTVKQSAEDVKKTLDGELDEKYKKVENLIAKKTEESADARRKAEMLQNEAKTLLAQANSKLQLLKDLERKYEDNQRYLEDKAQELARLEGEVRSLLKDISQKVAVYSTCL
# UniProt Q02487, sequence (Q02487 whole entry): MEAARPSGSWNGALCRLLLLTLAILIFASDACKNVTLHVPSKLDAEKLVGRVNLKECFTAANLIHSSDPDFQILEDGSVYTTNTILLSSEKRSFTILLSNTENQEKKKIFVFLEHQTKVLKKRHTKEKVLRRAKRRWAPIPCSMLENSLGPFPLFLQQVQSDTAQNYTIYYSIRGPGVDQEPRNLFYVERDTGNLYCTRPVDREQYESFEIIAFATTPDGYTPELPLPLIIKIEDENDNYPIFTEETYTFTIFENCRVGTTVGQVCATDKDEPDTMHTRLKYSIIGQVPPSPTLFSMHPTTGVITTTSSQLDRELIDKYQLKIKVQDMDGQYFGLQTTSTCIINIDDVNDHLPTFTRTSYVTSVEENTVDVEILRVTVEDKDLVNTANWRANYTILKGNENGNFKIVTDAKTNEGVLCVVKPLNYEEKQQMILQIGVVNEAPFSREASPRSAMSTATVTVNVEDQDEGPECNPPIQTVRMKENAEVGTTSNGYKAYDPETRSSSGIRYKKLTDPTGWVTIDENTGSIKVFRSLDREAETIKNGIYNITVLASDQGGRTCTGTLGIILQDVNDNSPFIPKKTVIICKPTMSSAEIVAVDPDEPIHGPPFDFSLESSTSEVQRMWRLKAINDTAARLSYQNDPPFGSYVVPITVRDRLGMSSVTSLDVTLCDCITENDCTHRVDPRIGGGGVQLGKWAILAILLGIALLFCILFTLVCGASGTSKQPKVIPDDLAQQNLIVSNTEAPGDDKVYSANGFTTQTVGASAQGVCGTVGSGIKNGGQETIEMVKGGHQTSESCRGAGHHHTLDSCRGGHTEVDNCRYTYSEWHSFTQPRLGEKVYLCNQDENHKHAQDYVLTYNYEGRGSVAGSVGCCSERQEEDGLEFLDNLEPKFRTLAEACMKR
# UniProt Q01813, sequence (Q01813 whole entry): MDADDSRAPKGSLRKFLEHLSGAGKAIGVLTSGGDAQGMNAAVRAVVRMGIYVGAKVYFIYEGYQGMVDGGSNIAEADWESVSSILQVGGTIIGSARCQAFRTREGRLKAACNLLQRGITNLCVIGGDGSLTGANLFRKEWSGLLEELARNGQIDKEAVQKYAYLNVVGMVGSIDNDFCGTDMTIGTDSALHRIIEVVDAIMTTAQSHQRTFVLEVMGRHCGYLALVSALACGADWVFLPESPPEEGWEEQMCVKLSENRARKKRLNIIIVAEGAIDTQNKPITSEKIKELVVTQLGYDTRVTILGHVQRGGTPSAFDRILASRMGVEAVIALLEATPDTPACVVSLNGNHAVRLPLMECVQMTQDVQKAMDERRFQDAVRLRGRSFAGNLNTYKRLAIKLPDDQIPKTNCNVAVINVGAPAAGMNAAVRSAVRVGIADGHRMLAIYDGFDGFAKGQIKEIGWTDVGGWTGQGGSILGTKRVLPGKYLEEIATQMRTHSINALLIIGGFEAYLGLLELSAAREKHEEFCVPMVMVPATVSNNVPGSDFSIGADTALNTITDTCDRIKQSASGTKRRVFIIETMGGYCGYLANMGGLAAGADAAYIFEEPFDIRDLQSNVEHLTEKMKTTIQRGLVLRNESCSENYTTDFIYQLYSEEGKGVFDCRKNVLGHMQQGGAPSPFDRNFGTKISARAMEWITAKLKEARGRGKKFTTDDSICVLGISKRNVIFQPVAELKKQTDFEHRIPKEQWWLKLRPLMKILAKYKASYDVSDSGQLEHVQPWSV
# UniProt Q9H4F8, sequence (Q9H4F8 whole entry): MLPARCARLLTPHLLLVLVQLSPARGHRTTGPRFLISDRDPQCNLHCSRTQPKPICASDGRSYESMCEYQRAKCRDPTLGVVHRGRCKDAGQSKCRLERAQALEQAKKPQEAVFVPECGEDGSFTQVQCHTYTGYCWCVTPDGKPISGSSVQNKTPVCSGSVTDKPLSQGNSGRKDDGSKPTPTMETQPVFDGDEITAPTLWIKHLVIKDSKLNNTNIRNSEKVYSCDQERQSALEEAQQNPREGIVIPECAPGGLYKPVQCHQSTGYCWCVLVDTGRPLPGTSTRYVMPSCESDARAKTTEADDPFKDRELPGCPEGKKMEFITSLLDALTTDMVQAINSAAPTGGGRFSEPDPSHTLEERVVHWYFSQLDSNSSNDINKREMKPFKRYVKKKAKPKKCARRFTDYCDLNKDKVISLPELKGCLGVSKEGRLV
row,Target,lysine labeling ratio R10:1
1,UniProt Q16363 (lysine site: K1723),2.13 (inactive)
2,DSC2 (lysine site: K270) (UniProt Q02487),2.49 (inactive)
3,SMOC1 (lysine site: K223) (UniProt Q9H4F8),4.99 (inactive)
4,PFKP (lysine site: K109) (UniProt Q01813),1.5 (active)
5,LAMB1 (lysine site: K1370) (UniProt P07942),1.61 (active)
